Measurements: PubChem BioAssay AID1578 (Sanford-Burnham Center for Chemical Genomics, 2009)
“And” between values parts separate entries of the source, which are not always exact repeats. Equal values may be shown once. Hit rate of the full screen: of about 290,000 compounds, about 3,000 (1%) were called active. No stated cut-off is given here; in the data, active means inhibition mostly above about 36% (no sharp cut-off); inactive means mostly below about 34%. What follows is part of a selection rich in actives, with near analogues and random picks from the rest.

Test: inhibition of NOD1-driven NF-kB reporter – cell-based, luminescence, uHTS, primary screen (AID 1578);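 further: HEK-293T reporter cells stimulated with the NOD1 agonist gamma-tri-DAP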
Conditions: NOD1-driven NF-kB luciferase reporter cells, at 4 µM, hits give high values

| SMILES | inhibition |
| --- | --- |
| CCOc1ccc(/C=C/c2nc(C#N)c(NCCCN(C)C)o2)cc1 | 2.8% (inactive) |
| COc1ccc(Br)cc1CNC(=O)CN1C(=O)C(c2ccccc2)Oc2cccnc21 (stereo unspecified) | 18.1% (inactive) |
| COc1ccc(C(=O)NC2CCN(CC(=O)NCc3ccccc3F)CC2)cc1 | -30.3% (inactive) |
| Cc1ccc(NC(=O)c2cc3ccccc3o2)cc1S(=O)(=O)N(C)C | -60.5% (inactive) |
| Nc1ccc(-c2ncc(-c3ccccc3)o2)cc1 | 46.7% (active) |
| CN(C(=O)CCN1C(=O)C(C)(C)Nc2ccccc21)c1ccccc1 | 0.1% (inactive) |
| FCCCOc1ccc(-c2ccnc(-c3ccccc3)n2)cc1 | -45.6% (inactive) |
| CC(C)C(NS(=O)(=O)c1ccccc1)C(=O)OCc1cc([N+](=O)[O-])cc2c1OCOC2 (stereo unspecified) | -12.4% (inactive) |
| CCOc1cc(/C=C2\COc3ccccc3C2=O)ccc1OCC(=O)N(C)C | 30.7% (inactive) |
| O=S(=O)(/N=C(/Nc1ccccn1)c1ccccc1)c1ccccc1 | 5.7% (inactive) |
| CN(C)c1cccc(C(=O)NNC(=S)NC2CCCC2)c1 | -23.1% (inactive) |
| CCOC(=O)c1c(CSc2ccc(C)cc2)oc2ccc(O)cc12 | 30% (inactive) |
| O=C(c1ccc(S(=O)(=O)Nc2ccccc2)cc1)N1CCCCCCC1 | -14.1% (inactive) |
| COc1ccc(CCCC(=O)N/N=C/c2ccccc2OC)cc1 | -14.1% (inactive) |
| Cc1cc(C)n(-c2nc3ccccc3c(=O)n2OCC#N)n1 | 109% (active) |
| C=CCNCCCCOc1cccc(Br)c1 | 11.4% (inactive) |
| Cc1ccc(N2C(S)=C(C#N)C(=O)NC2c2ccco2)cc1 (stereo unspecified) | -33.2% (inactive) |
| Cc1ccc(C)c(NC(=O)CSc2nnc([C@@H]3CCCN3C(=O)OC(C)(C)C)o2)c1 | 9.1% (inactive) |
| CC1(C)C2CCC1(C)C(OC(=O)C[n+]1ccccc1N)C2 (stereo unspecified) | -14.7% (inactive) |
| Cn1c(-c2ccccc2)cnc1SCC(N)=O | 0.4% (inactive) |
| COc1ccc(NC(=O)CSc2nnc(Cc3cccn3C)n2-c2ccc(OC)cc2)cc1 | 0.1% (inactive) |
| O=C(CCC(=O)Nc1ccccc1Cl)NNC(=S)Nc1ccccc1C(F)(F)F | -30.7% (inactive) |
| COc1ccc(-c2csc3nc(-c4cccnc4)nc(Cl)c23)cc1OC | 73.4% (active) |
| CN(C(=O)COC(=O)/C=C/c1cccc([N+](=O)[O-])c1)C1CCS(=O)(=O)C1 (stereo unspecified) | 61.3% (active) |

| SMILES | inhibition |
| --- | --- |
| CC(C)CNS(=O)(=O)c1ccc(CCC(=O)Nc2cc(Cl)ccc2Oc2ccccc2)cc1 | 23.4% (inactive) |
| Cc1oc(-c2ccccc2Cl)nc1CSCC(=O)O | -4.9% (inactive) |
| Nc1nc(CCl)nc(Nc2ccccc2)n1 | 36.6% (inactive) |
| COC(=O)N(NC(=O)C(O)(c1ccccc1)c1ccccc1)c1ccc(C)cc1 | -13% (inactive) |
| COc1ccc(NC2CCCN(C(=O)CCCN3CCCCC3=O)C2)cc1 (stereo unspecified) | 19.3% (inactive) |
| O=C(C#Cc1ccccc1)c1cccc([N+](=O)[O-])c1 | 79.8% (active) |
| CCOC(=O)c1ccc(Nc2c(OCC)c(=O)c2=O)cc1 | 8% (inactive) |
| O=C(c1ccc(S(=O)(=O)Cc2cc(F)ccc2F)c([N+](=O)[O-])c1)N1CCCC1 | 5% (inactive) |
| c1ccc2c(c1)ncn2Cc1nnc2sc(-c3ccc4c(c3)OCO4)nn12 | -4.4% (inactive) |
| COc1ccc(/C=C/C(=O)c2ccncc2)c2ccccc12 | 6.3% (inactive) |
| O=C(COC(=O)c1sc2cc(Cl)ccc2c1Cl)Nc1ncc(Cl)cc1Cl | -10.9% (inactive) |
| CCCC(=O)OC/C(O)=C(\C#N)c1nc2ccccc2[nH]1 | 105% (active) |
| CC(C)NC(=O)c1ccc2c(c1)N(CC(=O)N1CCCCC1)C(=O)C(C)(C)O2 | 1.4% (inactive) |
| O=C(O)CCCNC(=O)c1cncc(O)c1 | 15.1% (inactive) |
| O=C1c2ccccc2C2=Nc3ccccc3SC(c3cccc(F)c3)C12 (stereo unspecified) | 49.7% (inactive) |
| Cc1[nH]c(-c2ccc(F)cc2)cc1C(=O)N1CCN(c2ccccc2)CC1 | -4.4% (inactive) |
| O=C(NNC(=O)C12CC3CC(CC(C3)C1)C2)c1cnccn1 | -14.6% (inactive) |
| O=S(=O)(CCSc1ccccn1)c1nc2ccccc2s1 | 74.4% (inactive) |
| CC(C)Cn1c(N)c(C(=O)COC(=O)c2ccc(Cl)cc2)c(=O)n(C)c1=O | 4.6% (inactive) |
| Cc1ccc2c(c1)C(=O)c1c(C(=O)O)cccc1-2 | -14.6% (inactive) |
| Cc1cccc(N2CCN(C(=O)c3ccc4nc(-c5ccco5)c(-c5ccco5)nc4c3)CC2C)c1 (stereo unspecified) | 60.5% (active) |
| COc1ccc2nc(N/C(N)=N/C(=S)Nc3ccccc3)nc(C)c2c1 | 29.9% (inactive) |
| Cc1ccc(S(=O)(=O)NNC(=O)c2ccc(O)cc2)cc1 | -14.1% (inactive) |
| COc1ccc(Cn2c(=O)[nH]c3cc(C(=O)N4CCN(c5ccccn5)CC4)ccc3c2=O)cc1 | -10.7% (inactive) |

| SMILES | inhibition |
| --- | --- |
| COc1ccc(CN2CCC(n3nccc3NC(=O)c3ccc4c(c3)OCO4)CC2)cc1C | -12.5% (inactive) |
| COc1ccc(N(Cc2ccccc2)N=O)cc1 | -31.8% (inactive) |
| CCOc1ccc(-c2ccc(SCC)nn2)cc1 | -47.8% (inactive) |
| COc1cc(/C=C/C(=O)N2C(=O)c3cccc(N)c3C2=O)cc(OC)c1OC | 17.4% (inactive) |
| Cc1ccc(C(=O)N2CCOCC2)cc1S(=O)(=O)N1CCCCC1 | -11.7% (inactive) |
| COc1ccc(CN2CCNC(=O)C2CC(=O)NCCc2cnccn2)cc1C (stereo unspecified) | -22.4% (inactive) |
| O=C(CSc1cccc2cccnc12)OCC(=O)c1ccc(Br)cc1 | 3.3% (inactive) |
| CC(C)C(C)NC(=O)COC(=O)c1cc(S(=O)(=O)N(C)C)ccc1N1CCCC1 (stereo unspecified) | -50.6% (inactive) |
| CN1CCN(c2ccc(-c3ccc4ccccc4n3)cc2)CC1 | 90.2% (active) |
| COc1cc(Cl)c(C)cc1NC(=O)c1ccc(NS(=O)(=O)c2ccc(F)c(F)c2)cc1 | 14.5% (inactive) |
| N#C/C(=C\C=C\c1ccccc1)C(=O)N1CCCC1 | 23.1% (inactive) |
| CC(C)(C)c1ccc(NC(=O)COc2ccc(-n3ccnc3)cc2)cc1 | 74.6% (active) |
| Cc1ccc2[nH]c3c(c2c1)CCNC3=O | -41.5% (inactive) |
| CC(C)c1cc(NC(=O)CCl)on1 | 41.7% (active) |
| COc1cc(SC)ccc1C(=O)Nc1ncc(C)s1 | 82.7% (active) |
| COc1ccc(Nc2nc3ccccc3nc2NS(=O)(=O)c2cccs2)cc1 | 39.2% (inactive) |
| O=C(O)c1ccc(NCc2cccnc2)c([N+](=O)[O-])c1 | -17.4% (inactive) |
| Cc1cccc(C=Nc2ccc3c4c(cccc24)CC3)c1O | -17.9% (inactive) |
| CC1=CS/C(=C(/C#N)C(=O)NCc2ccco2)N1c1ccccc1 | 4% (inactive) |
| c1ccc2c(c1)N1CCCN=C1N2CCN1CCCCC1 | -32.5% (inactive) |
| Cc1cc(NS(=O)(=O)c2ccc(NC(=O)C(C)Oc3ccc(Cl)cc3)cc2)no1 (stereo unspecified) | 6.9% (inactive) |
| CC(C)CCNC(=O)c1ccc2c(SCC(=O)O)c3c(nc2c1)CCCC3 | -29.5% (inactive) |
| C[n+]1c2n(c3ccccc31)N=C(c1ccc(-c3ccccc3)cc1)CS2 | 43.5% (inactive) |
| Cc1cccc(-n2c(SCc3cc(=O)n4c(C)cccc4n3)nc3[nH]ncc3c2=O)c1 | -6.2% (inactive) |

| SMILES | inhibition |
| --- | --- |
| Cc1cc(/C=N/n2c(COc3ccccc3C)nc3ccccc3c2=O)c(O)c([N+](=O)[O-])c1 | 15% (inactive) |
| CC(C)(C)c1ccc(OCc2ccc(C(=O)NN)o2)cc1 | -4.2% (inactive) |
| O=C(N/N=C/c1cccnc1)C1CCCCC1 | -16.2% (inactive) |
| O=C(O)CCCn1cc(NC(=O)c2c(F)cccc2F)cn1 | -50.2% (inactive) |
| CNC(=O)CSc1nc2cc(S(=O)(=O)Nc3ccc(OC)cc3)ccc2o1 | -1.2% (inactive) |
| CCOC(=O)C1(Cc2cccc(OC)c2)CCCN(C(=O)CCc2cccnc2)C1 (stereo unspecified) | -50.3% (inactive) |
| O=c1c(/C=N\NS(=O)(=O)c2ccccc2)coc2ccc(Cl)cc12 | 69.9% (active) |
| O=C(N/C(=C\c1cccs1)C(=O)N1CCOCC1)c1ccco1 | -12.2% (inactive) |
| Cc1cc2oc(=O)cc(C)c2cc1NC(=O)CCC(=O)O | -10.8% (inactive) |
| Clc1ccccc1OCc1nn2c(-c3ccncc3)nnc2s1 | -2.2% (inactive) |
| CCCCn1c(SCC(=O)N2CCOCC2)nc2ccccc2c1=O | -11.7% (inactive) |
| N#C/C(=C(/O)COC(=O)c1ccc(Cl)c(S(=O)(=O)N2CCOCC2)c1)c1nc2ccccc2[nH]1 | 17.7% (inactive) |
| CCOc1ccc(NC(=O)c2cccc(NC(=O)c3ccccc3)c2)cc1 | 4.1% (inactive) |
| COc1ccc2nc(C)cc(SCC(=O)O)c2c1 | -24.8% (inactive) and -30.8% (inactive) |
| O/N=C\c1ccccc1Oc1ccc(F)cc1 | 8% (inactive) |
| CCOC(=O)/C(=C\c1ccc(OC(F)F)cc1)C1=Nn2c(nnc2-c2ccc(Cl)cc2)SC1 | 92.7% (active) |
| CCOc1ccc(NCCC(O)c2ccc(F)cc2)cc1 (stereo unspecified) | 34.5% (active) |
| COC(=O)c1cn(-c2ccccc2)nc1-c1ccc(OC)cc1 | 47.5% (active) |
| COc1cc2c(c(O)c1OC)-c1c(cc(OC)c(OC)c1OC)C[C@@H](C)[C@@H](C)C2 | 1.8% (inactive) |
| COc1ccc(NC(=S)NC(NC(=O)C(C)C)C(Cl)(Cl)Cl)c([N+](=O)[O-])c1 (stereo unspecified) | 11.7% (inactive) |
| CC(C)(C)CC(=O)Nc1cc(S(=O)(=O)N2CCCCCC2)ccc1Cl | -3.6% (inactive) |
| Fc1ccccc1COc1ccc(Br)cc1CNCc1ccncc1 | 72.9% (active) |
| COc1ccc(-c2ccc(C(C)=O)cc2)cc1[C@H]1[C@H]2C=CC[C@@H](C)[C@@H]2C(=O)N1Cc1ccccc1 | -4.4% (inactive) |
| Cc1ccc(NC(=O)c2nc(S(=O)(=O)Cc3ccccc3)ncc2Cl)cc1 | 34.5% (inactive) |
